Assay outcomes (PubChem BioAssay)
Most compounds without a hit are left out; they make up all but 7.5% or so of the library.
ELG1 repair inh = ELG1-dependent DNA repair inhibition; HEK293T ELG1-luciferase reporter, luminescence, 16 h; DNA damage induced by 5-fluorouridine; Potency, µM (highest dose often 46.1 µM), for the others: at the top dose activity change, negative = inhibition, most hits filed as inhibitors; actives 2.3% (n = 330,000); AID 504467; also: potency is read from the fitted curve at half-maximal effect; nearly all actives have a fitted effect of over 55% in size
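Luminescence from the luciferase reporter, measured 30 min after ONE-Glo reagent at room temperature, was the read-out. Beforehand, 2,000 cells per well were exposed for 16 hr at 37 °C to 5-fluorouridine together with compound or vehicle.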
VP16 counter = inhibits Gal4-VP16 luciferase reporter, ROR gamma counter-screen. Drosophila S2 Gal4-VP16 UAS-luciferase, luminescence, 20 h. actives 3.5% (n = 310,000). Potency, µM (doses to about 53.6 µM), for the others: top-dose activity, negative = inhibition, most hits filed as inhibitors;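 also: Gal4-VP16 expression switched on by copper sulfate through the metallothionein promoter; potency is read from the fitted curve at half-maximal effect; nearly all actives have a fitted effect of over 50% in size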
B2AR arrestin = agonists driving beta-arrestin recruitment to human beta2-adrenergic receptor | P07550 | beta-arrestin recruitment to beta2AR, cell-based reporter | Potency, µM (series often up to 46.1 µM), for the others: at the highest dose activation, most hits filed as activators | actives 0.02% (n = 330,000) | AID 492947;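 also: potency is read from the fitted curve at half-maximal effect; 0% = DMSO controls and full agonism = EC100 isoproterenol or metaproterenol; nearly all actives have a fitted effect of over 65% in size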
Target sequence (P07550 whole entry, looked up): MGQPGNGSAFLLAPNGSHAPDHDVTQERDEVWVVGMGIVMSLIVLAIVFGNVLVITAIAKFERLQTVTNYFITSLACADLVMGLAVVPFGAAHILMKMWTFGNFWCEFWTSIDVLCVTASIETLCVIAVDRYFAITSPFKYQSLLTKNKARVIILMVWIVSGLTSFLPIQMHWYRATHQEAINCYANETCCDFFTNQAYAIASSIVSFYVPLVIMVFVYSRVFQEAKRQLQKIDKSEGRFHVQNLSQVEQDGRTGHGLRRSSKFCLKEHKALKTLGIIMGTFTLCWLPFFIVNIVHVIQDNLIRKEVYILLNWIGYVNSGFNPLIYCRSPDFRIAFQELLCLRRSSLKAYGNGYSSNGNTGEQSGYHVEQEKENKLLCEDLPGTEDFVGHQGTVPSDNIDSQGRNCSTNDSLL
RORgamma inh = ROR gamma (mouse) transcription inhibition. actives 5.4% (n = 310,000). Potency, µM (doses to about 53.6 µM), without a hit: at the top dose activity change, negative = inhibition, actives largely listed as inhibitors. Drosophila S2 Gal4-RORgamma UAS-luciferase reporter, 20 h; also: potency is read from the fitted curve at half-maximal effect; nearly all actives have a fitted effect of over 60% in size
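A Gal4/UAS one-hybrid system in insect cells: metallothionein-promoter Gal4–ROR gamma fusion plus Photinus luciferase reporter. Copper sulfate 700 uM final, 20 hr ambient incubation, luminescent detection after 10 min with reagent.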
TSHR antag = blocks TSH signaling through the human TSH receptor. P16473. TSHR-expressing cells, TSH-stimulated cAMP HTRF, 2 h; stronger effect = lower value. activity change, negative = inhibition, % at 11.5 µM. actives 0.2% (n = 330,000). AID 504810;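 active = activity change below a set negative limit, meaning inhibition stronger than a set level, cut at about -70% in these data; inconclusive = activity change between two set negative limits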
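Antagonism was scored as loss of TSH-driven cAMP in TSHR cells, stimulated with 4nM TSH (EC80) for 2 hours at 37 deg C and detected by homogeneous HTRF competition immunoassay.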
Starred values were filed as active, the others as inactive; u = inconclusive; x = not tested or not shown; [ ] = another dose, or the depositor's remark. Unless noted, calls follow the shape of the dose curve; as a rule, active = well fitted curve in the direction sought with a large enough effect; inconclusive = small, poorly fitted or top-dose-only effect, or another doubt; inactive = no such curve, though single readings can be large; an effect the other way counts as inactive or inconclusive. Unless noted, % is scaled to controls: 0 for no effect and ±100 for the full control effect.

SMILES | ELG1 repair inh | VP16 counter | B2AR arrestin | RORgamma inh | TSHR antag
O=C(N/N=C/c1ccc([N+](=O)[O-])cc1)c1cccnc1 | 12.8% | 1.5% | -0.8% | u | 29.2
Cc1ccc(/C=N/NC(=S)NCCc2ccccc2)s1 | 12.4% | 2.24µM* | -0.4% | 0.224µM* | 3.9
COc1ccccc1C(=O)Nc1cc(Cl)ccc1-n1cncn1 | u | -15.3% | -0.6% | 11.2µM* | 22.4
COc1ccc(CNn2c(-c3cccs3)nc3ccccc3c2=O)cc1OC | 8.2µM* | -16.2% | -0.7% | 32.0% | -18.4
COc1cccc(CN(C)C(=O)c2ccc(OCC(=O)N3CCOCC3)c(OC)c2)c1 | 14.5% | x | 0.4% | x | -4.4
S=c1[nH]nc(-c2ccco2)n1C1CCCCC1 | 11.2% | u | 0.1% | 10µM* | -14.8
COc1ccc2oc(C(=O)OCC(=O)N3CCN(S(=O)(=O)c4ccccc4)CC3)c(C)c2c1 | -14.9% | x | -0.4% | x | -14.4
COc1ccc(-c2nn(-c3ccccc3)cc2C(=O)NC(=S)NNC(=O)c2ccncc2)cc1 | u | -26.0% | -0.9% | 6.31µM* | -13.3
COc1ccc(Br)cc1S(=O)(=O)NNC(=O)c1c(C)nc2ccccn12 | -14.1% | -3.8% | 0.1% | 39.7% | -17.4
O=C(CCS(=O)(=O)c1ccc(Cl)cc1)Nc1nc(-c2ccncc2)cs1 | 7.3µM* | -7.7% | 0.0% | 8.0% | 10.0
COc1ccccc1NS(=O)(=O)c1cccc(C(=O)N/N=C/c2ccccc2OCC(=O)O)c1 | -11.7% | -2.2% | 0.1% | -6.3% | 2.9
Cc1cc(=O)oc2cc(OCC(=O)N/N=C/c3cc([N+](=O)[O-])ccc3O)ccc12 | u | 2.24µM* | 6.2% | 1.26µM* | -13.2
c1ccc(CNc2ncnc3ccc(-c4ccc5c(c4)OCO5)cc23)cc1 | x | -15.9% | x | u | x
CCSc1nsc(NC(=O)Nc2ccccc2F)n1 | u | -9.4% | -0.6% | u | -20.0
CCn1nccc1C(=O)Nc1nc2ccccc2n1CCN1CCCCC1 | -20.4% | u | -0.5% | 15.8µM* | -5.6
FC(F)(F)c1cccc(NC(=S)Nc2ccc(Cl)cc2Cl)c1 | 1.3% | -25.3% | -0.3% | u | 7.8
O=C(NNC(=S)NC(=O)c1sc2ccccc2c1Cl)c1ccc(Cl)cc1 | u | 12.6µM* | -0.1% | 5.01µM* | 2.0
Cc1snc(SCC(=O)N/N=C(\N)COc2ccc(F)cc2)c1C#N | 19.1% | 4.47µM* | -0.4% | 2.51µM* | 9.0
Cc1ccc(NC(CC(=O)c2ccccc2)C(=O)O)cc1Cl (stereo unspecified) | u | -5.7% | 0.2% | -38.8% | -1.7
COc1ccccc1NS(=O)(=O)c1cc(NC(=O)Nc2ccc(Cl)cc2Cl)ccc1N1CCCCC1 | -2.2% | -5.6% | -0.3% | 32.3% | 0.3
COc1ccc(/C=C2\C(=O)ON=C2c2ccccc2)cc1OC | 25.8% | 11.2µM* | -0.7% | 12.6µM* | -10.8
Cn1c(SCC(=O)N2c3ccccc3Sc3ccc(Cl)cc32)nnc1-c1ccco1 | 18.4µM* | -13.1% | 0.1% | 36.7% | -3.5
COc1ccc(Cc2cnc(N)nc2N)cc1OC | x | 0.1% | x | 3.6% | x
Cn1c(N/N=C/c2cc3ccccc3nc2Cl)nc2ccccc21 | u | 1.26µM* | -1.2% | 1.12µM* | -3.4
CC(=O)C1=C(C)N(Cc2ccco2)C(=O)N[C@@H]1c1ccccc1 | x | -4.5% | x | -3.5% | x
SMILES | ELG1 repair inh | VP16 counter | B2AR arrestin | RORgamma inh | TSHR antag
O=C(COC(=O)c1cc(Cl)ccc1O)c1ccc2c(c1)OCO2 | u | x | -0.3% | x | 1.7
CC(C)C(=O)NC(=S)Nc1nnn(C)n1 | -0.3% | u | 0.5% | 14.1µM* | -6.3
C=CCn1c(COc2ccccc2)nnc1SCC(=O)N/N=C/c1cc(Cl)ccc1O | x | u | x | 12.6µM* | x
COc1ccc(CNc2ncnc3ccc(-c4cccc(C#N)c4)cc23)c(OC)c1 | x | 0.3% | x | 34.2% | x
O=C(Nc1cccc(C(F)(F)F)c1)c1ccc2nc(-c3ccco3)c(-c3ccco3)nc2c1 | 20.6µM* | -28.1% | 0.4% | u | -16.3
CCCN1CNC(=S)N(c2ccccc2C)C1 | 21.5% | u | -0.2% | 11.2µM* | 13.8
CCOc1ccccc1NC(=O)C(OC(=O)c1ccc(CC)cc1)c1ccccc1 (stereo unspecified) | -3.7% | -14.5% | -0.9% | 33.9% | 4.1
O=C1CCC(C(=O)OC(C(=O)c2c[nH]c3ccccc23)c2ccccc2)=NN1 (stereo unspecified) | u | 7.08µM* | -0.6% | 33.1%[10 µM] | -8.8
N#Cc1ccc(-c2csc(NNC(=O)c3ccc(Br)cc3)n2)cc1 | u | u | -0.5% | 5.01µM* | -15.8
CC(=O)Oc1cc(O)c2c(c1)OC(c1ccc(OC(C)=O)c(OC(C)=O)c1)C(OC(C)=O)C2=O (stereo unspecified) | 14.3% | 1.6% | -0.3% | -9.1% | -2.0
COc1cccc(/C=N/NC(=O)c2ccc([N+](=O)[O-])cc2Cl)c1O | 10.8% | 0.631µM* | 1.2% | 0.355µM* | -8.7
CSc1ncccc1C(=O)NNc1cc(Cl)ccc1Cl | 0.4% | 20.2% | 0.0% | 17.4% | -4.1
Cc1ccc(/C=N/NC(=O)c2ccccc2OCc2ccc(F)cc2)o1 | 18.4µM* | 2.6% | 0.3% | 2.3% | 3.0
Nc1nccs1 | x | -6.7% | x | 2.8% | x
COc1ccc([N+](=O)[O-])cc1/C=N/NC(=O)CNC(=O)c1cccc(F)c1 | -8.9% | u | 5.4% | 10µM* | 35.0
Cc1cc(Br)c2c(c1)/C(=C/C(=O)c1cccs1)C(=O)N2 | u | 17.8µM* | -0.4% | 11.2µM* | -4.2
CCN(CC)C(=S)NC(=O)C12CC3CC(CC(C3)C1)C2 | 10.2% | 5.01µM* | -0.1% | 2.51µM* | -7.0
CC(C)=CCC/C(C)=C/CO/N=C1/[C@H]2O[C@@H]2[C@@H](O)[C@H]2[C@H]1CCn1c(=O)n(-c3ccccc3)c(=O)n12 | x | 9.4%[10 µM] | x | 13.9%[10 µM] | x
CCCCNC(=O)c1sc(=S)n2c1[nH]c(=O)c1ccc(C(=O)NCCc3ccc(OC)c(OC)c3)cc12 | -1.7% | -3.2% | -0.6% | -29.6% | -37.0
S=C(c1nc2ccccc2[nH]1)N1CCOCC1 | 10.6% | 6.31µM* | -0.3% | 5.01µM* | 2.0
